G9a inh = inhibitors of human histone lysine methyltransferase G9a | Q96KQ7 | G9a H3K9 monomethylation, AlphaScreen, 2 h | Potency, µM (highest dose often 102 µM), for inactives: at the top dose activity, negative = inhibition, hits mostly inhibitors | 350,000 compounds, 8.8% hits; further: on the % scale 0 is the no-effect control and ±100 the full control effect; nearly all actives have a fitted effect of over 75% in size
Target sequence (Q96KQ7 913-1193 limits assumed): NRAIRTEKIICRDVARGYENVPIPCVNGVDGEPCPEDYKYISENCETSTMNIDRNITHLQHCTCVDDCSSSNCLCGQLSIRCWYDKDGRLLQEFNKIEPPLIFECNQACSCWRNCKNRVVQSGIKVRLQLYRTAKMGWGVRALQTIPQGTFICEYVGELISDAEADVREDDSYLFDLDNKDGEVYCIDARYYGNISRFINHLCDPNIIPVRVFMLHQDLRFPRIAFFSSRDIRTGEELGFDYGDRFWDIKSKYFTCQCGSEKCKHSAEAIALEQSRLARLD
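Step 1: enzyme (final 20 nM) with compound, 15 min RT. Step 2: substrate peptide 500 nM and SAM 20 uM, 2 h RT. Step 3: anti-H3K9me1 antibody and AlphaScreen beads, 10 min, then plate read.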
HP1b chromo inh = blocks HP1-beta chromodomain binding to methylated histone tails; AlphaScreen HP1-beta / biotin-H3K9me3 peptide binding; 390,000 compounds, 0.56% hits; P83916; Potency, µM (titrated, usually from 114 µM), inactives show at the top dose activity change, negative = inhibition, most hits filed as inhibitors; further: nearly all actives have a fitted effect of over 70% in size
Target sequence (P83916 whole entry, looked up): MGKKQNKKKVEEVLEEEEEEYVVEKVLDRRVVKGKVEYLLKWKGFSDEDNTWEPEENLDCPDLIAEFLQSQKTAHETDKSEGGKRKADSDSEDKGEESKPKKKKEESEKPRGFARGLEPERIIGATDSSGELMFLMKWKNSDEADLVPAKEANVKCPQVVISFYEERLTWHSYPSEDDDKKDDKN
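HP1-beta protein (50 nM final) preincubated 30 min at room temperature with biotinylated H3(1-18)K9me3 peptide (50 nM) in PBS pH 7.4, 0.01% Tween-20, then compound added for 30 min. AlphaScreen streptavidin donor/nickel chelate acceptor beads (10 ug/mL final), 30 min dark, luminescence read.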
PLK1 PBD block = inhibitors of human PLK1 polo-box domain binding. P53350. Plk1 PBD binding of FITC phosphopeptide, fluorescence polarization. Potency, µM, inactives show max response, negative = inhibition, hits mostly inhibitors. 360,000 compounds, 2.8% hits. AID 720504; further: series mostly up to about 57 µM; on the % scale 0 is the no-effect control and ±100 the full control effect; nearly all actives have a fitted effect of over 65% in size
BAZ2B inh = BAZ2B (human) inhibition; Q9UIF8; AlphaScreen BAZ2B-H3K14Ac peptide displacement; Potency, µM (series often up to 114 µM), for the others: at the top dose activity change, negative = inhibition, actives largely listed as inhibitors; 360,000 compounds, 4.4% hits; further: on the % scale 0 is the no-effect control and ±100 the full control effect; nearly all actives have a fitted effect of over 60% in size
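BAZ2B (50 nM) with biotin-H3(5-23)K14Ac peptide (50 nM) in PBS pH 7.4, 0.01% Tween-20, preformed 30 min, then compound 30 min at room temperature; top concentration 110uM. AlphaScreen streptavidin donor/nickel chelate acceptor beads (10 ug/mL final), 20 min dark, signal read.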
JMJD2A Tudor = inhibitors of human JMJD2A Tudor domain; Potency, µM (highest dose often 114 µM), for inactives: top-dose activity change, negative = inhibition, usual class: inhibitors; O75164; 390,000 compounds, 4.4% hits; AlphaScreen JMJD2A-Tudor / H3K4me3 peptide binding; AID 504339; further: on the % scale 0 is the no-effect control and ±100 the full control effect; nearly all actives have a fitted effect of over 50% in size
12-LOX inh = inhibitors of human 12S-lipoxygenase ALOX12; P18054; purified 12hLO, xylenol orange hydroperoxide absorbance; Potency, µM (series often up to 108 µM), for the others: top-dose activity change, negative = inhibition, most hits filed as inhibitors; 580,000 compounds, 1.1% hits; further: on the % scale 0 is the no-effect control and ±100 the full control effect
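Hydroperoxide product was detected by ferrous iron/xylenol orange as the 573 to 405 nm absorbance ratio. Arachidonic acid at 40 uM (final) was turned over for 30 min at room temperature by 150 nM human 12hLO, pH 7.0 Hepes buffer, after 15 min compound preincubation.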
Active calls of the source: *; ? = inconclusive; nt = no result given; [ ] = dose if it differs, or a comment. In the library only some 9% were active in any assay of this set; here they are far more common. The call rests on the fitted dose curve; in most records, active means well fitted curve in the direction sought with a large enough effect; inconclusive means small, poorly fitted or top-dose-only effect, or another doubt; inactive means no such curve, though single readings can be large; an effect the other way counts as inactive or inconclusive. Potency means the concentration at half of the fitted maximal effect.

SMILES	G9a inh	HP1b chromo inh	PLK1 PBD block	BAZ2B inh	JMJD2A Tudor	12-LOX inh
COc1ccc(N2CCN(c3ccc(N4C(=O)CC(C)C4=O)cc3[N+](=O)[O-])CC2)cc1 (configuration not stated)	40µM*	-29%	8%	?	?	1%
CC(C)Cc1nnc(NC(=O)CN2C(=O)c3ccccc3C2=O)s1	25µM*	-17%	?	-31%	-9%	-23%
Nc1nc(-c2cccc(NS(=O)(=O)c3ccccc3)c2)cs1	45µM*	-16%	?	?	?	?
O=C(CC1N=C2c3ccccc3N=C(SCC(=O)Nc3ccccc3F)N2C1=O)NCc1ccc2c(c1)OCO2 (configuration not stated)	13µM*	14%	nt	?	-25%	?
Cc1ccc2cccc(S(=O)(=O)n3nc(C)cc3C)c2n1	-20%[12.7 µM]	30%	-2%	-10%	-8%	4%
CCc1sc2nc(SCC(=O)Nc3cc(C)on3)n(-c3cccc(OC)c3)c(=O)c2c1C	-15%	26%	-21%	?	-15%	131%
COCCNC(=O)/C(C#N)=C/c1cc(C(C)C)c(OC)cc1C	-5%	8%	-1%	-19%	-21%	-3%
CCCCNc1c(-c2ccc(SC(C)CC)c(OC)c2)nc2ccc(Cl)cn12 (configuration not stated)	nt	71%	2%	nt	?	?
CCSc1nnc(NC(=O)Cn2cnc3ccccc3c2=O)s1	nt	5%[57 µM]	-15%	-4%	-9%	-2%
CN(C)c1ccc(CNC(=O)CCS(=O)(=O)c2ccc3c(c2)n(C)c(=O)c(=O)n3C)cc1	18µM*	-27%	-9%	?	?	nt
C[C@@H](N)C(=O)N1CCC(n2nccc2NC(=O)c2ccc3c(c2)OCO3)CC1	nt	nt	nt	nt	nt	16%
O=[N+]([O-])c1cc(CN2CCOCC2)c2cccnc2c1O	?	24%	?	3.2µM*	7.9µM*	nt
COc1ccc(NC(=O)CSc2nc(-c3ccccc3)c3ccccc3n2)cc1	1%[59 µM]	38%	nt	-7%	-30%	-14%
CCOC(=O)CNS(=O)(=O)Cc1ccccc1	7%[2.33 µM]	48%	-10%	-4%	-2%	-4%
O=C(CN1C(=O)/C(=C/c2ccccc2)SC1=S)Nc1ncc(Cc2ccccc2)s1	50µM*	-20%	-8%	-34%	-26%	-12%
C=CCN(c1ccccc1)S(=O)(=O)c1cccc2cccnc12	0%[12.7 µM]	45%	-7%	6%	-5%	-21%
CC(NC(=O)Cc1ccc(-c2ccccc2)cc1)c1ccccc1 (configuration not stated)	?	?	27µM*	1%	-10%	?
CCOC(=O)c1c(-c2ccccc2)oc2ccc(O)c(CN3CCOCC3)c12	-5%[59 µM]	25%	12µM*	5%	-22%[11.4 µM]	-15%
CCOC(=O)C1=C(C)NC(=S)NC1c1ccc(-c2cccc(Cl)c2C)o1 (configuration not stated)	27%[0.501 µM]	38%	?	3%	-23%	?
CCc1nc2ccc(C(=O)NCc3ccc(OC)cc3)cn2c1N(C)Cc1ccc(OC)cc1	nt	nt	-1%	nt	nt	-26%
Cc1ccc2nc(C)c(CN3CCN(c4ccc([N+](=O)[O-])cc4Cl)CC3)n2c1	50µM*	nt	nt	40µM*	nt	-15%
Cc1ccccc1NC(=O)c1cc(N)ccc1N1CCCCC1	32µM*	-5%	-8%	?	?	0%
COc1ccc(N2CCN(CCS(=O)(=O)c3cc(Cl)ccc3Cl)CC2)cc1	-12%[2.33 µM]	-22%	0%	45µM*	?	165%
CCC1CCCCN1S(=O)(=O)c1ccccc1[N+](=O)[O-] (configuration not stated)	-34%	-18%	-1%	-12%	-27%	22%
COc1cccc2[nH]c3c(N4CCCCC4)ncnc3c12	?	?	-3%	nt	-3%	-28%
SMILES	G9a inh	HP1b chromo inh	PLK1 PBD block	BAZ2B inh	JMJD2A Tudor	12-LOX inh
CCN(CC)CCn1c2ccccc2c(=O)c2c(O)ccc(O)c21	nt	40µM*	?	nt	45µM*	25µM*
COc1ccc(NC(=O)/C=C/c2ccc(C)o2)cc1S(=O)(=O)N1CCOCC1	6.3µM*	-4%	-13%	?	-17%	0%
COC(=O)C1=C(C)N(Cc2ccc(Cl)cc2)C(=S)NC1c1ccc(F)cc1 (configuration not stated)	nt	nt	nt	nt	nt	40µM*
CCN(CC(=O)Nc1ccccc1C(F)(F)F)C(=O)C1CCC1	7%[59 µM]	25%	-2%	-4%	-9%	12%
CC(=O)N1CCN(c2ccc(Oc3ccc([N+](=O)[O-])c(C(F)(F)F)c3)cc2)CC1	50µM*	-36%	-6%	?	?	nt
O=C(Cn1cnc2c(cnn2-c2ccc(F)cc2)c1=O)N1CCCc2ccccc21	-1%[59 µM]	32%	-10%	13%	-15%	-3%
CSc1ccc(/C=C(/C#N)C(=O)Nc2cccc(Cl)c2C)cc1	nt	nt	nt	nt	nt	8%
O=c1[nH]c(/C=C/c2ccc([N+](=O)[O-])cc2)c([N+](=O)[O-])c(=O)[nH]1	28µM*	6%	-5%	-4%	-3%	?
CCOC(=O)c1cc(-c2ccccc2)n(-c2cccc(C(=O)N(C)c3ccc(C)cc3)c2)c1C	16µM*	-10%	nt	?	?	?
COc1ccccc1-c1nnc(SCC(=O)c2ccc(Cl)cc2)n1-c1ccccc1	-44%[59 µM]	14%	nt	-28%	-26%	-14%
O=C(COC(=O)c1cccc([N+](=O)[O-])c1)NCC1CCCO1 (configuration not stated)	-24%	-1%	27µM*	-33%	-15%	-14%
CC(C)CC(=O)NC(=S)NNC(=O)c1ccc([N+](=O)[O-])cc1	20µM*	-3%	-13%	3%	?	?
COc1ccc(Cn2c(=S)[nH]c3cc(C(=O)N4CCN(c5ccccc5)CC4)ccc3c2=O)cc1	0%	39%	-1%	-25%	6%	29%
O=C(Cc1ccc(S(=O)(=O)N2CCOCC2)s1)Nc1ccccc1Br	nt	-6%	-5%	71µM*	?	6%
COc1ccc(OC)c(NC(=O)C2CCN(S(=O)(=O)c3ccc4c(c3)OCCO4)CC2)c1	50µM*	11%	-2%	0%	-22%	-19%
CN1CCN(CC(=O)N/N=C\c2c[nH]c3ccccc23)CC1	16µM*	nt	nt	-34%	nt	-17%
O=C(NCCCn1ccnc1)C(=O)Nc1ccccc1	-8%	?	30µM*	-27%	79µM*	0%
O=[N+]([O-])c1ccc(Nc2ccc(N3CCOCC3)cc2)c([N+](=O)[O-])c1	22µM*	32µM*	-18%	11µM*	?	-3%
CN1C=CC(=O)[C@@H](O)[C@H]1c1ccccc1Br	nt	17%	1%	nt	-17%	2%
CC(=O)Nc1cc(-c2cccc(C(=O)N(C)C)c2)cn2c(-c3ccccc3)cnc12	nt	nt	-10%	nt	nt	-6%
Cc1cc(C)cc(C(=O)NC(=S)Nc2ccc3c(c2)OCCO3)c1	25µM*	?	-11%	?	?	6.3µM*
CCOc1ncccc1C(=O)Nc1ccc(Cl)cc1	6%[59 µM]	17%	11µM*	43%	?	2%
